# Measurements taken from the supplement of paper PMC10981050.
# “And” between values parts separate entries of the source, which are not always exact repeats. Identical values can stand only once. Counter-ions that a name gives are not always drawn.
# Assays:
# Test in all cases: cell viability relative to vehicle control; higher = less cytotoxic
# Conditions in all cases: 10 µM
# [1] = system: K562
# Procedure, shortened: (§1)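 CRISPR-edited mutant clones and isogenic wild-type clones from four leukaemia lines were screened against Selleck bioactive, kinase and epigenetic probe libraries, with identity-inconsistent compounds excluded. Each compound was acoustically dispensed at a single 10 µM dose into 384-well plates holding 2000 cells in 50 µL medium per well. After 48 h the supernatant was removed and CellTiter-Glo luminescence was read. Viability was expressed as percent of the on-plate vehicle control and analysed in Genedata Screener.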
# [2] = system: MARIMO
# Procedure, shortened: as §1
# [3] = system: MOLM14
# Procedure, shortened: as §1
# [4] = system: OCI-AML2
# Procedure, shortened: as §1
Compound,cell viability ([1]; SRSF2 genotype: SRSF2 P95H/wt),cell viability ([1]; SRSF2 genotype: SRSF2 wt/wt) [%],cell viability ([2]; SRSF2 genotype: SRSF2 P95H/wt) [%],cell viability ([2]; SRSF2 genotype: SRSF2 wt/wt) [%],cell viability ([3]; SRSF2 genotype: SRSF2 P95H/wt) [%],cell viability ([3]; SRSF2 genotype: SRSF2 wt/wt) [%],cell viability ([4]; SRSF2 genotype: P95H/wt) [%],cell viability ([4]; SRSF2 genotype: wt/wt) [%]
N#Cc1cnc(Nc2cc(NC[C@H]3CNCCO3)c(C(F)(F)F)cn2)cn1,19% and 24.2%,13.3,44.5,54.4,16.4,10.3,14.5,14.1
CC(=O)O[C@H]1C[C@@]2(C)[C@@H](C[C@@H](O)[C@H]3[C@@]4(C)CC[C@@H](O)[C@@H](C)[C@@H]4CC[C@@]32C)/C1=C(\CCC=C(C)C)C(=O)O [Fusidate Sodium],101% and 95.3%,102,102,104,102,100,94.7,108
O=C(O)c1ccc2c(c1)C(=O)c1ccccc1C2=O [Anthraquinone-2-carboxylic Acid],100% and 101%,92.5,98,92,102,98.5,96.3,94.9
CCCCOc1nc(N)c2c(n1)N(Cc1cccc(CN3CCCC3)c1)CC(=O)N2,86.2% and 92.1%,90,87,91.3,97.2,93.4,97.4,90.6
Cc1ccc2c(=O)c3cccc(CC(=O)O)c3oc2c1C [DMXAA (Vadimezan)],90% and 87.7%,90.5,89.9,102,85.4,87.8,88.9,93.1
N#CCC1(n2cc(-c3ncnc4[nH]ccc34)cn2)CN(C2CCN(C(=O)c3ccnc(C(F)(F)F)c3F)CC2)C1,99.3% and 104%,107,97.5,101,97.6,102,108,110
C[C@H]1CNC(=O)c2cnn3ccc(nc23)N[C@H](C)c2cc(F)ccc2O1,14.4% and 36.7%,18,48.6,51.6,9.21,5.47,8.06,19.4
Cc1nc(N(C)C(=O)Cc2ccc(-c3ccccn3)cc2)sc1S(N)(=O)=O [Pritelivir (BAY 57-1293)],99.6% and 99.5%,92.1,103,112,108,103,98.5,95.7
"CC(=O)c1ccc(O)cc1O [2,4-Dihydroxyacetophenone]",100% and 87%,86.2,93.5,99.8,96,94.1,92.3,94.8
O=C1Cc2c([nH]c3ccc(Br)cc23)-c2ncccc2N1 [1-Azakenpaullone],109% and 116%,104,122,127,128,122,153,148
Cn1nnc(-c2ccc3c(c2)[nH]c2nc(Cc4ccccc4)nc(NC4CCC(N)CC4)c23)n1 (stereo unspecified),0.17%,0.16,0.14,0.19,0.11,0.13,0.18,0.13
COc1ccc2cc3[n+](cc2c1OC)CCc1cc2c(cc1-3)OCO2 [Berberine],65.6% and 74.1%,72.6,67.3,62.1,75.4,81.8,52,53.8
CC(=O)N1CCC(Nc2cc(C(=O)NC[C@H](O)CN3CCc4ccccc4C3)ncn2)CC1,91.8% and 96.6%,90.9,88.8,103,87.6,94.5,78.3,85.2
CC1(C)O[C@H]1COc1c2ccoc2cc2oc(=O)ccc12 [Oxypeucedanin],93.6% and 100%,97.6,92.1,93.2,93.6,101,81.9,93.4
C=C[C@H]1CN2CC[C@H]1C[C@H]2[C@H](O)c1ccnc2ccc(OC)cc12 [Quinine hydrochloride dihydrate],90.8% and 92.7%,88,87.7,86.5,79.7,93.2,88.9,84.9
O=C(O)c1c[nH]c2ccccc12 [Indole-3-carboxylic acid],103% and 92%,100,97.8,110,94.3,101,92.3,114
NC(=O)c1cnccn1 [Pyrazinamide (Pyrazinoic acid amide)],107% and 105%,110,104,114,103,105,95.6,109
COc1ccccc1S(=O)(=O)Nc1ccc2c(c1)CN(C)C(=O)N2,81.5% and 75.9%,76.5,48.9,46.6,33.4,34.5,27.1,40.2
O=C1C[C@@H](c2ccccc2)Oc2cc(O)cc(O)c21 [Pinocembrin],91.6% and 92.5%,95.4,96.4,99.8,109,112,95.1,87.8
Cc1cc(C)nc(NS(=O)(=O)c2ccc(N)cc2)n1 [Sulfamethazine],108% and 111%,108,105,109,110,110,119,96.2
CCCc1nc2c(C)cc(-c3nc4ccccc4n3C)cc2n1Cc1ccc(-c2ccccc2C(=O)O)cc1 [Telmisartan (Micardis)],103% and 107%,99.5,112,117,110,103,108,128

Compound,cell viability ([1]; SRSF2 genotype: SRSF2 P95H/wt),cell viability ([1]; SRSF2 genotype: SRSF2 wt/wt) [%],cell viability ([2]; SRSF2 genotype: SRSF2 P95H/wt) [%],cell viability ([2]; SRSF2 genotype: SRSF2 wt/wt) [%],cell viability ([3]; SRSF2 genotype: SRSF2 P95H/wt) [%],cell viability ([3]; SRSF2 genotype: SRSF2 wt/wt) [%],cell viability ([4]; SRSF2 genotype: P95H/wt) [%],cell viability ([4]; SRSF2 genotype: wt/wt) [%]
O=[N+]([O-])c1ccc(Nc2ccccc2-c2ccccc2)c2nonc12,104% and 97.4%,95.7,96.7,109,94.2,95.2,103,107
CO[C@@H]1[C@@H](OC)[C@H](C)[C@@](O)(CC(=O)O)O[C@H]1[C@H](C)[C@H]1O[C@@]2(CC[C@@](C)([C@H]3CC[C@@](C)([C@@H]4O[C@@H]([C@H]5O[C@](C)(O)[C@H](C)C[C@@H]5C)C[C@@H]4O[C@@H]4C[C@H](OC)[C@@H](OC)[C@H](C)O4)O3)O2)C[C@H](O)[C@H]1C [Maduramycin Ammonium],3.55% and 4.75%,8.25,22.7,17.7,25.6,22.5,1.54,8.79
CCN(CC)CCNC(=O)c1c(C)[nH]c(/C=C2\C(=O)Nc3ccc(-c4csc(-c5ccccc5)n4)cc32)c1C [Amcasertib (BBI503)],0.84% and 1.26%,0.76,66.4,43.4,4.21,8.87,4.03,26
C[C@]12C=CC(=O)C=C1CC[C@H]1[C@@H]3C[C@@H](O)[C@](O)(C(=O)CO)[C@@]3(C)C[C@H](O)[C@@]12F [Triamcinolone (Aristocort)],107%,106,100,108,107,98.3,110,122
COC(=O)CCSCc1ccc(-c2onc(C)c2NC(=O)OC(C)c2ccccc2Cl)cc1 (stereo unspecified),94.7% and 94%,94.3,87.3,97.7,90,94.7,82.3,100
CO[C@H]1/C=C\C=C(/C)C(=O)NC2=CC(=O)C(NCCN(C)C)=C(C[C@@H](C)C[C@H](OC)[C@H](O)[C@@H](C)/C=C(\C)[C@@H]1OC(N)=O)C2=O [17-DMAG HCl (Alvespimycin)],14% and 15.5%,24,28.1,22.5,0.45,0.4,3.25,12
CO[C@H]1C[C@@H]2CC[C@@H](C)[C@@](O)(O2)C(=O)C(=O)N2CCCC[C@H]2C(=O)O[C@H]([C@H](C)C[C@@H]2CC[C@@H](OP(C)(C)=O)[C@H](OC)C2)CC(=O)[C@H](C)/C=C(\C)[C@@H](O)[C@@H](OC)C(=O)[C@H](C)C[C@H](C)/C=C/C=C/C=C/1C [Deforolimus (MK-8669)],71.2% and 68.8%,70.8,75,75,54.2,60.8,67.5,64
Cn1c(=O)c(Oc2ccc(F)cc2F)cc2cnc(NC(CCO)CCO)nc21,91.7% and 92.6%,90.4,98.9,97.2,92.2,99.8,96.2,92.2
O=[N+]([O-])c1cn2c(n1)OC[C@@H](OCc1ccc(OC(F)(F)F)cc1)C2,94.3% and 98.1%,91.8,92.7,101,97.8,97.5,98.9,99.5
C=CC(=O)Nc1cccc(Oc2nc(Nc3ccc(N4CCN(C)CC4)cc3OC)ncc2Cl)c1,102% and 107%,103,85.8,98.7,57.6,84.8,92,83.9
N#Cc1c(O)c2c(-c3ccc(-c4ccccc4O)cc3)csc2[nH]c1=O,102% and 100%,103,99.1,103,104,99,93.1,101
CCN(CC)CC#CCOC(=O)C(O)(c1ccccc1)C1CCCCC1 (stereo unspecified) [Oxybutynin (Ditropan)],97.7% and 102%,104,82.9,95.9,83.5,100,91.8,87
Cc1cn([C@H]2C[C@H](O)[C@@H](CO)O2)c(=O)[nH]c1=O [Thymidine],98.3% and 88%,98.2,96.6,102,92.5,99.7,91.8,99.9
CCCOc1ccc(CCc2nc3cc(-c4c(C)noc4C)ccc3n2CCN2CCOCC2)cc1,81.1% and 91%,84.9,80.3,76.7,60.3,65,59.1,73.5
C/C(=C\CO)CCC[C@H](C)CCC[C@H](C)CCCC(C)C [Phytol],97% and 93.1%,96,89.1,103,85.5,92.6,80.5,82.6
Cc1[nH]c2ccccc2c1CCNCc1ccc(/C=C/C(=O)NO)cc1 [Panobinostat (LBH589)],1.37% and 8.1%,2.36,3.16,7.58,0.67,0.53,1.13,1.48
COc1cc(Nc2ncc(F)c(Nc3ccc4c(n3)N(COP(=O)(O)O)C(=O)C(C)(C)O4)n2)cc(OC)c1OC [R788 (Fostamatinib)],65.8% and 65.1%,59.4,63.8,57,3.63,6.37,11.3,21.2
C=C(c1ccc(C(=O)O)cc1)c1cc2c(cc1C)C(C)(C)CCC2(C)C [Bexarotene],84.9% and 95.7%,87.6,85.7,106,89.4,103,33.3,63.5
Cc1nc2ccc(NC(=O)Nc3ccnc4cccnc34)cc2o1,99.3% and 105%,98.3,96.4,89.9,104,107,88.2,96.4
CCCCCCCN(CC)CCCC(O)c1ccc(NS(C)(=O)=O)cc1 (stereo unspecified) [Ibutilide fumarate],87.6% and 106%,93.2,91.6,107,97.9,103,97.9,96.4
Nc1ccn([C@@H]2O[C@H](CO)[C@@H](O)[C@H]2O)c(=O)n1 [Cytidine],101% and 86.3%,84.4,82.5,89.9,81,89.2,82.5,86.6
